PAFAH1B2 inh – inhibitors of human PAFAH1B2; 340,000 tested, 1.2% active; P68402; inhibition, % at 3.39 µM; recombinant PAFAH1B2, FP-rhodamine activity probe, fluorescence polarization;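 active means inhibition above the mean of all tested compounds plus 3 SD, cut at about 24% in these data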
pPAFAH inh – pPAFAH (human) enzyme inhibition | 330,000 tested, 1.5% active | recombinant pPAFAH, FP-rhodamine probe fluorescence polarization | inhibition, % at 3.39 µM | Q13093;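 active means inhibition above the mean inhibition across the screen plus 3 SD, cut at about 25% in these data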;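 further: inhibitors block binding of the rhodamine activity-based probe so polarization drops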
Target sequence (Q13093 whole entry, looked up): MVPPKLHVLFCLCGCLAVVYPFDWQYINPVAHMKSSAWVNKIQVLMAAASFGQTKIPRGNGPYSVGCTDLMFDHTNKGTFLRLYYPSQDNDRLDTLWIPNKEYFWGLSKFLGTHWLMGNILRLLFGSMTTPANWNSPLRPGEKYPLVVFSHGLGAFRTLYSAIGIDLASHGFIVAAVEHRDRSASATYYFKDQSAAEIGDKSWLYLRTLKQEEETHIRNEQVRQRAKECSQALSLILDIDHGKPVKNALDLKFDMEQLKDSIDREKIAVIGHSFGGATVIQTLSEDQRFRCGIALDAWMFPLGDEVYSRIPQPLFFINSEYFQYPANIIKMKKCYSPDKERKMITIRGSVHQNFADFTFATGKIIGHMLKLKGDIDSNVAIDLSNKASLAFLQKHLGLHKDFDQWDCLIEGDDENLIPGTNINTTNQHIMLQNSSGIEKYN
PAFAH1B3 FP inh – PAFAH1B3 (human) inhibition; Q15102; recombinant PAFAH1B3, FP-rhodamine probe, fluorescence polarization; inhibition, % at 3.39 µM; 340,000 tested, 0.28% active;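 active means inhibition above the screen-wide average of all tested compounds plus 3 SD, cut at about 25% in these data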
ATG4B inh – blocks human ATG4B protease cleavage of LC3 substrate; Q9Y4P1; ATG4B cleavage of LC3-PLA2, NBD-HPC fluorescence, 1 h; inhibition, % at 8.33 µM; 340,000 tested, 0.51% active; in the data active means inhibition above about 40%
DAGLB inhibitor – blocks human DAGLB lipase activity. HEK293T DAGLB membrane lysate, EnzChek fluorogenic substrate. 340,000 tested, 0.059% active. Q8NCG7. inhibition, % at 5.17 µM; in the data active means inhibition above about 34%
PAFAH2 FP inh – PAFAH2 (human) inhibition; Q99487; recombinant PAFAH2, FP-rhodamine activity probe, fluorescence polarization; inhibition, % at 3.39 µM; 340,000 tested, 0.99% active;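 active means inhibition above the mean over all tested compounds plus 3 SD, cut at about 30% in these data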;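 further: inhibitors block probe labeling of enzyme so polarization drops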
ATG4B conf – confirmation of human ATG4B inhibitors; ATG4B protease fluorescent substrate cleavage assay; 320 tested, 92% active; inhibition, % at 8.33 µM; shares compounds with ATG4B inh; in the data active means inhibition above about 39%
PLA2 ctr – PLA2 (human) inhibition in ATG4B counter-screen | AID 588402 | shares compounds with ATG4B inh | inhibition, % at 8.33 µM | 1,600 tested, 66% active | purified PLA2, NBD-C6-HPC fluorescence, 45 min; in the data active means inhibition above about 50%
Target sequence (P04054 whole entry, looked up): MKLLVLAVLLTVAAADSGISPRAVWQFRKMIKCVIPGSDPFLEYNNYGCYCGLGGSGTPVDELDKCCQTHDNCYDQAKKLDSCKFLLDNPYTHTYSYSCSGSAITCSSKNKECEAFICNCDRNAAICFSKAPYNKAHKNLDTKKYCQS
Each line names hits and unclear results; the compound was inactive in the other large screens (follow-up assays come after a bar, where shown). The list is not random: actives were taken first. Their share in the collection is about 3%.

Cc1cccc(C)c1OCc1cc(C(=O)N2CCCCCCC2)no1	ATG4B inh 40 | PLA2 ctr 50
CSc1ccccc1NC(=O)CN(C)C(=O)CNC(=O)c1ccc(Oc2ccccc2)cc1	none (no result: PAFAH1B2 inh, pPAFAH inh, PAFAH1B3 FP inh, ATG4B inh, PAFAH2 FP inh)
C=CCn1c(SCC(O)Cn2c3ccccc3c3ccccc32)nnc1-c1ccco1 (stereo not drawn)	ATG4B inh 46 | PLA2 ctr inactive
COc1cccc(N2CCN(C(=O)c3ccc(Cl)c(NC4=NC5CS(=O)(=O)CC5S4)c3)CC2)c1 (stereo not drawn)	none
C[C@@H]1C=C(C(=O)NCc2nc3ccccc3[nH]2)O[C@H](OCc2ccc(CO)cc2)C1	none
OCCn1ccc(-c2ccccc2OCc2ccc(F)cc2)n1	none
Cc1cc(C)c(-c2cc(NC(=O)COC(=O)c3ccc(NC(=O)CC#N)cc3)n(-c3ccccc3)n2)cc1C	none
COc1ccc(NC(=O)Nc2cccc3ccccc23)cc1OC	none
COC(=O)c1ccccc1Nc1ccnc(Cl)n1	none
CC1(C)SC(=S)N(NC(=O)Nc2cccc3ccccc23)C1N(O)C(=O)Nc1ccccc1 (stereo not drawn)	ATG4B inh 45.7 | PLA2 ctr 58.3
Cc1cnc(C(=O)OCC(=O)Nc2cccc(S(=O)(=O)N3CCOCC3)c2)cn1	none
O=C(Nc1nnc(SCc2cccc3ccccc23)s1)C1COc2ccccc2O1 (stereo not drawn)	ATG4B inh 44 | PLA2 ctr 62
O=C(CCN1CCCCC1)N1CCc2c([nH]c3ccccc23)C1c1cccnc1 (stereo not drawn)	none (no result: pPAFAH inh)
Nc1nnc(CC(=O)N/N=C/c2ccc(-c3ccccc3)o2)s1	none
C(=C\c1ccccc1)/CSc1nnc(-c2ccccc2)n1Cc1ccco1	ATG4B inh 66.9 | PLA2 ctr 66.0
O=C1OC(c2cccs2)=N/C1=C\c1ccc(-c2cccc(Cl)c2)o1	pPAFAH inh 30, ATG4B inh 71 | ATG4B conf 55 | PLA2 ctr inactive
O=C(O)c1cc(Br)ccc1NN=C1CCCCC1	ATG4B inh 50.3 | ATG4B conf 62.2 | PLA2 ctr inactive
CCC(NC(=O)C1CCCC1)c1ccccc1 (stereo not drawn)	none
S=C(NCc1ccccc1)Nc1ccc(Oc2ccccc2)cc1	ATG4B inh 56.8 | PLA2 ctr 66.5
CCN(CC)C(=S)Nc1ccc([N+](=O)[O-])cc1	ATG4B inh 57.9 | PLA2 ctr inactive
COc1cc(NC(=S)Nc2cccc(Cl)c2Cl)c(OC)cc1Cl	ATG4B inh 40.0 | PLA2 ctr 60.0
CC(CO)Nc1nc(SCc2ccccc2)nc2sc3c(c12)CCC3 (stereo not drawn)	ATG4B inh 83.3 | PLA2 ctr 91.3
NC(=O)C1Cc2ccccc2CN1C(=O)c1cccc(Oc2ccccc2)c1 (stereo not drawn)	ATG4B inh 47.3 | PLA2 ctr 94.2
CC1CCc2c(sc(Nc3nc4c(F)cccc4s3)c2C(N)=O)C1 (stereo not drawn)	ATG4B inh 41 | PLA2 ctr inactive
COc1ccccc1NC(=O)Cn1nnc(-c2ccccc2NC(=O)c2cnccn2)n1	none
Cc1cc(=O)oc2cc(Oc3ccc(C(N)=O)cc3[N+](=O)[O-])ccc12	none
COCCNc1nc(SCc2ccccc2)nc2sc3c(c12)CCC3	ATG4B inh 46.4 | PLA2 ctr 60.3
NS(=O)(=O)c1cc(C(=O)NC2CCSc3ccccc32)ccc1Cl (stereo not drawn)	ATG4B inh 54 | ATG4B conf 43 | PLA2 ctr inactive
CC(=O)c1cccc(NC(=O)NC2CCCc3ccccc32)c1 (stereo not drawn)	ATG4B inh 53 | PLA2 ctr 67
CCCCCCCCc1nc(SC(C)C(=O)O)n[nH]1 (stereo not drawn)	none
CCOc1ccccc1-n1c(=S)sc2c(=O)n(-c3ccccc3)c(=S)[nH]c21	none
O=[N+]([O-])c1ccc(NC(=S)NCc2ccc(F)cc2)cc1	ATG4B inh 57.1 | PLA2 ctr 68.1
CC1CCN(C(=S)Nc2ccc(F)cc2)CC1	none
COc1ccccc1NC(=O)c1nn(C)c(C(=O)Nc2ccccc2OC)c1[N+](=O)[O-]	none
Cc1ccccc1CN(C)CC(=O)Nc1ccccc1-c1ccccc1	ATG4B inh 51 | PLA2 ctr 54
COc1cc(OC)cc(-c2nc3ccccc3c(=O)n2OC(=O)c2ccc(C)c(C)c2)c1	ATG4B inh 56.5 | ATG4B conf 51.0 | PLA2 ctr inactive
COc1ccc(OC)c(S(=O)(=O)N2CCN(c3ccccc3)CC2)c1	none
Cc1ccc(N(CC(=O)Nc2ccc(F)c(Cl)c2)S(=O)(=O)c2c(C)noc2C)cc1	ATG4B inh 41 | PLA2 ctr 61
CCOC(=O)c1sc(-c2ccccc2)cc1NC(=O)Nc1ccccc1	ATG4B inh 41 | ATG4B conf 83 | PLA2 ctr inactive
NC(=O)C1Cc2ccccc2CN1C(=O)c1nn(Cc2ccccc2)c(=O)c2ccccc12 (stereo not drawn)	ATG4B inh 40.9 | PLA2 ctr 61.0
COc1cccc(CNCCO)c1OCc1ccc(Cl)cc1	none
CC1(C)CC(=O)C2=C(C1)OC1=C(C(=O)CC(C)(C)C1)C2c1ccccc1Cl	none (no result: PAFAH1B2 inh, pPAFAH inh, PAFAH1B3 FP inh, ATG4B inh, PAFAH2 FP inh)
O=C(CSCc1c(Cl)cccc1Cl)Nc1ccccc1-c1ccccc1	ATG4B inh 74.1 | PLA2 ctr 79.5
Cc1ccc(-c2cc(=O)c3cc(C)ccc3[nH]2)cc1	ATG4B inh 71.8 | PLA2 ctr inactive
S=C(NCc1ccccc1)NCc1ccc(CNC(=S)NCc2ccccc2)cc1	none
CC(C)(C)n1ncc2c(=O)n(Cc3ccccc3Br)cnc21	ATG4B inh 41 | ATG4B conf 69 | PLA2 ctr inactive
O=C(NCc1cccc(Cl)c1)c1ccncc1	none
Cn1nnnc1SCC(=O)N(C1CCCCC1)C1CCS(=O)(=O)C1 (stereo not drawn)	none
O=C(COC(=O)c1c(Cl)cccc1Cl)NC1CCCCC1	none
Cn1c(=O)c2nc(-c3ccccc3)c(-c3ccccc3)nc2n(C)c1=O	none
Oc1ccc(N=Nc2ccc3c(c2)OCCO3)c(O)c1	none
Cc1ccccc1NC(=O)/C(=C/c1ccccc1)c1ccccc1	ATG4B inh 43 | ATG4B conf 65 | PLA2 ctr inactive
COC(CNC(=O)CN1CCN(Cc2ccc(F)cc2Cl)C1=O)OC	none
Cc1ccc(C(=O)Nc2c3c(nn2C(C)(C)C)CS(=O)(=O)C3)cc1C	none

Screening results: PubChem, several laboratories
